AmpC inh no det: AmpC beta-lactamase inhibition, detergent-free assay. P00811. AmpC nitrocefin hydrolysis, absorbance 480 nm, no detergent. Potency, µM (series often up to 28.7 µM), for inactives: at the top dose activity change, negative = inhibition. actives 1.8% (n = 71,000); note: % of control where 0% means no effect
Target sequence (P00811 whole entry, looked up): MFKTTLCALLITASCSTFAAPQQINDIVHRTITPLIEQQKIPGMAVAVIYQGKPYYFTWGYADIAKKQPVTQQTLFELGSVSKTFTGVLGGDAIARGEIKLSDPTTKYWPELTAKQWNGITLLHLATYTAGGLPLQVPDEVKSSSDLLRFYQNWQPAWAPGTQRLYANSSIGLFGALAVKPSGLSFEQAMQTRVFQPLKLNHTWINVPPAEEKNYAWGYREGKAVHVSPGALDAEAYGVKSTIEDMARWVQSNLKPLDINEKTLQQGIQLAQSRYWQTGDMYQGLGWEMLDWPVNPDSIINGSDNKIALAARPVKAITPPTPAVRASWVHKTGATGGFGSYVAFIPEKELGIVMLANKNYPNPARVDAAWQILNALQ
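Enzyme, pH 7.0 phosphate. Compound titrations were pre-incubated with AmpC for 15 min at room temperature before nitrocefin (stock 800 uM) addition; product formation was recorded at 480 nm every 20 s for 4 min.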
AmpC inh det: AmpC beta-lactamase inhibition, detergent assay; P00811; purified AmpC, nitrocefin hydrolysis with detergent; Potency, µM (titrated, usually from 28.7 µM), for the others: top-dose activity change, negative = inhibition; actives 0.09% (n = 71,000); AID 584; active = well fitted curve in the direction sought with a large enough effect; inconclusive = small, poorly fitted or top-dose-only effect; note: % is set by controls: 0 for no effect and ±100 for the full control effect
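E. coli AmpC (5.3 nM) in 20 mM phosphate pH 7.0 with 0.01% Triton X-100, preincubated 15 min RT with compound; nitrocefin (2 uL of 800 uM stock) hydrolysis followed by 480 nm absorbance every 20 s over 4 min.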
SmPrx2 inh: blocks S. mansoni peroxiredoxin 2 enzymatic activity | S. mansoni Prx2 activity coupled to TGR/GSH (TGR is thioredoxin glutathione reductase), NADPH fluorescence loss, qHTS | Potency, µM | actives 0.07% (n = 65,000) | AID 448
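Prx2 activity was followed as the loss of NADPH fluorescence (ex 365/em 450 nm), read every 30 sec for 8 min after H2O2 start. The enzyme mix (50 nM Prx2, 25 nM TGR, GSH, NADPH; pH 7.4 phosphate buffer) was incubated with compound for 15 min at room temperature first.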
Anthrax LT inh: blocks cellular internalization of anthrax lethal toxin. Cells, anthrax lethal toxin internalization, FRET ratio (460/530). Potency, µM (top dose mostly 40 µM), inactives show at the top dose activity change, negative = inhibition, actives largely listed as inhibitors. actives 0.67% (n = 70,000); note: % is set by controls: 0 for no effect and ±100 for the full control effect; nearly all actives have a fitted effect of over 50% in size
* = called active by the depositor; ? = inconclusive; / = not tested or not shown; [ ] = dose if it differs, or a comment. The list is not random: actives were taken first. Their share in the collection is about 2.6%. Unless noted, calls come from the whole dose curve. Potency is the fitted concentration of half-maximal effect.

SMILES | AmpC inh no det | AmpC inh det | SmPrx2 inh | Anthrax LT inh
C[C@](N)(COP(=O)(O)O)C(=O)O | 14.4% | -1.1% | >25.6 | ?
O=C(C1CCCN(S(=O)(=O)c2cccs2)C1)N1CCC(N2CCCCC2)CC1 (stereo not given) | 3.98µM*[single pt active] | 30.5% | >57 | 7.8%
CCCCC/C=C\C/C=C\C/C=C\C/C=C\CCCC(=O)Nc1ccc(O)cc1 | 10µM* | -9.6% | >57 | ?
COc1ccc(-c2noc(-c3cc(C)cc(C)c3)n2)cc1OC | 1.26µM*[single pt active] | 7.7% | >57 | -25.2%
CC1C(c2ccccc2)N(C)CCC12NC(=O)NC2=O (stereo not given) | 7.0% | -2.8% | >57 | 5.8%
Cc1cc(C)cc(N(CC(=O)N2CCN(Cc3ccccc3)CC2)S(=O)(=O)c2c(C)noc2C)c1 | 3.98µM*[single pt active] | 10.9% | >57 | -1.4%
O=C(O)COCCN1CCN([C@@H](c2ccccc2)c2ccc(Cl)cc2)CC1 | 28.0%[12.8 µM] | -0.2%[12.8 µM] | >57 | 7.0%[3.58 µM]
Cc1cc(C)nc(NS(=O)(=O)c2ccc(NC(=O)Cn3c(=O)oc4ccccc43)cc2)n1 | 3.98µM*[single pt active] | 13.5% | >57 | -4.5%
N#CC1=C2SCN(Cc3ccco3)CN2C(=O)CC1c1c(F)cccc1Cl (stereo not given) | 3.98µM*[single pt active] | 9.5% | >57 | -10.7%
O=C(NO)c1ccccc1 | -20.5% | 8.3% | / | 2.2%
N#C/C(=C\c1ccc(O)c(O)c1)C(=O)NCCCCc1ccccc1 | ? | -8.5% | >57 | ?
COc1ccccc1N1CCN(C(=O)CCCC2=NS(=O)(=O)c3ccccc3N2)CC1 | 3.98µM*[single pt active] | 11.9% | >57 | -10.0%
O=c1c(-c2ccccc2)coc2c(CN3CCCC3)c(O)ccc12 | -7.7% | -3.8% | >57 | 13.6%
COc1ncc2nc(-c3cccs3)c(=O)n(C)c2n1 | 8.1% | 6.0% | >57 | ?
C[C@H](CCC(=O)O)[C@H]1CC[C@@H]2[C@H]3[C@@H](C[C@@H](O)[C@]21C)[C@]1(C)CC[C@H](O)C[C@@H]1C[C@@H]3O | 30.6%[5.75 µM] | -4.1%[5.75 µM] | >57 | 1.6%[8 µM]
CCCN1CCN(C(=O)C2CCN(S(=O)(=O)c3ccc4c(c3)oc(=O)n4C)CC2)CC1 | 3.98µM*[single pt active] | 11.2% | >57 | ?
O=C1CN2CCN(CC2)CC(=O)Nc2ccc(cc2)S(=O)(=O)c2ccc(cc2)NC(=O)CN2CCN(CC2)CC(=O)Nc2ccc(cc2)S(=O)(=O)c2ccc(cc2)N1 | 8.7%[5.75 µM] | -3.2%[5.75 µM] | >57 | -7.4%[8 µM]
COC(=O)[C@H](Cc1ccccc1)NC(=O)C/C=C\[C@@H](C)[C@@H](CO)OC | / | / | / | -2.0%[8 µM]
Cc1ccc(S(=O)(=O)N2CCCC2C(=O)Nc2ccc(O)cc2)cc1 (stereo not given) | -7.1% | 12.5% | >57 | -0.9%
COCCNC(=O)CS(=O)Cc1nc(-c2ccc(OC)cc2)oc1C (stereo not given) | 3.16µM* | 11.9% | >57 | -5.9%
Cn1c(=O)oc2cc(S(=O)(=O)N3CCCC(C(=O)N4CCn5c4nc4ccccc45)C3)ccc21 (stereo not given) | 3.98µM*[single pt active] | 12.0% | >57 | -1.5%
COc1cccc(Nc2ncc3nc(-c4ccccc4)c(=O)n(C[C@H]4CCCO4)c3n2)c1 | 21.5% | 1.9% | >57 | ?
CCOC(=O)c1cnc2c(C(F)(F)F)cccc2c1N1CCOCC1 | 33.0% | -6.7% | >57 | -9.5%
CCc1ccc(N2CC34C=CC(O3)C(C(=O)OC)C4C2=O)cc1 (stereo not given) | 3.98µM*[single pt active] | 6.2% | >57 | -14.0%
O=C(c1cnccn1)N1CCC2(CC1)CCN(C(c1ccccc1)c1ccccc1)CC2 | 131.1% | 2.9% | >57 | ?
SMILES | AmpC inh no det | AmpC inh det | SmPrx2 inh | Anthrax LT inh
CCCc1cc(C(=O)Nc2cccnc2)no1 | 3.98µM*[single pt active] | 11.4% | >57 | -12.9%
COc1ccc2ccccc2c1C1CC(=O)N2CN(Cc3ccco3)CSC2=C1C#N (stereo not given) | 3.98µM*[single pt active] | 0.5% | >57 | ?
N#CC1=C2SCN(c3ccccc3)CN2C(=O)CC1c1c(Cl)cccc1Cl (stereo not given) | 2.51µM* | 7.5% | / | ?
CCC(C)NC(=O)CS(=O)Cc1nc(-c2cccc(C)c2)oc1C (stereo not given) | 3.98µM*[single pt active] | 12.8% | >57 | -3.5%
Cc1cccc(N2CCN(C(=O)c3cc4c(C)nc5ccccc5c4o3)CC2)c1C | 113.3% | 3.6% | >57 | 10µM*
CCOc1ccc(NC(=O)CN2C(=O)COc3ccc(Cl)cc32)cc1 | 3.98µM*[single pt active] | 14.3% | >57 | ?
CC1CCN(S(=O)(=O)c2ccc3c(c2)oc(=O)n3CC(=O)N2c3ccccc3CC2C)CC1 (stereo not given) | 16.9% | 3.4% | >57 | ?
O=C(Cc1ccccc1)Nc1nc2ccccc2[nH]1 | -16.7% | -4.8% | >57 | -6.7%
CC12CC[C@@H]3c4ccc(OS(=O)(=O)O)cc4CC[C@H]3C1CCC2=O (stereo not given in full) | -6.9%[12.8 µM] | -1.0%[12.8 µM] | >57 | -7.2%[3.58 µM]
C[N+]1(C)CCO[C@@](O)(c2ccc(-c3ccc([C@]4(O)C[N+](C)(C)CCO4)cc3)cc2)C1 | -6.1% | -5.2% | >57 | 0.2%
Cn1c(=O)oc2cc(S(=O)(=O)N3CCCC(C(=O)N4CCc5ccccc5C4)C3)ccc21 (stereo not given) | 56.2% | 13.5% | >57 | ?
COc1ccc2[nH]cc(CCNc3ccnc(-c4ccccc4Cl)n3)c2c1 | -10.4% | 9.4% | >57 | ?
C[C@@]1(C(NC(=O)Cc2ccccc2)c2ccc(-c3ccccc3)cc2)C[C@H]1C1CCCCC1 (stereo not given in full) | -6.1% | -1.7% | >11.4 | -8.8%
Cc1nn(C)c(C)c1S(=O)(=O)N1CCCC(C(=O)NC2CCCCCC2)C1 (stereo not given) | 3.98µM*[single pt active] | 13.2% | >57 | -16.9%
Cc1ccc(-c2nnn(CC(=O)Nc3ccc(S(=O)(=O)N4CCC(C)CC4)cc3)n2)cc1 | 12.6µM* | 6.3% | >57 | -24.8%
C=CCn1c(SCn2nnc3ccccc3c2=O)nc2scc(-c3cccs3)c2c1=O | -9.1% | -3.1% | >57 | 4.8%
CCOC(=O)c1c(NC(=O)c2noc3c2CCCC3)sc2c1CCCC2 | 5.1% | -1.5% | >57 | -6.7%
O=C(Cn1cc(C(=O)c2cccs2)c2ccccc21)NCc1ccc2c(c1)OCO2 | 2µM*[single pt active] | 14.1% | >57 | ?
CCOc1ccc(N(CC(=O)NC2CCCCC2)S(=O)(=O)c2c(C)noc2C)cc1 | 13.6% | 6.2% | >57 | -3.1%
O=C(NCCN1CCOCC1)c1ccc(CS(=O)(=O)c2ccc(Br)cc2)o1 | 30.8% | -0.9% | >57 | -2.7%
COc1ccc(OC)c(NC(=O)c2nnn(Cc3ccc(Br)cc3F)c2N)c1 | 3.16µM*[single pt active] | 12.8% | ? | ?
Cc1nc2ccc(S(=O)(=O)NC(C(=O)Nc3nccs3)C(C)C)cc2s1 (stereo not given) | 3.98µM*[single pt active] | 9.3% | >57 | -10.9%
CN(Cc1ccco1)C(=O)C(Cc1ccccc1)NS(=O)(=O)c1ccc2c(c1)CCC(=O)N2 (stereo not given) | 3.98µM*[single pt active] | 16.8% | >57 | 2.3%
CCOc1ccc(-c2nnc(SCC(=O)N3CCN(c4ccccc4)CC3)o2)cc1 | -3.2% | 6.4% | >57 | 0.5%

Screens: PubChem BioAssay, National Center for Advancing Translational Sciences (NCATS)
